The results in this text go back to PubChem BioAssay (NCI).

Compounds without any hit were thinned out: in the full panel of roughly 83,000, 20% have a hit.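 Each cell line was grown in a 96-well plate and treated with one concentration of compound for 48 hours. Values below 10 were considered active.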 A number with no mark means an inactive call. Calls of active or inactive are those of the source.

Some test systems named below: NCI-H23 lung; NCI-H226 lung; NCI-H322M lung; HOP-62 NSCLC; NCI-H460 lung; HOP-92 NSCLC; NCI-H522 lung; A549/ATCC NSCLC; 786-0 renal; COLO 205 colon; DU-145 prostate; K-562 leukemia; MALME-3M melanoma; MDA-MB-231 breast; RXF 393 renal; SF-268 CNS; SF-295 CNS; SF-539 CNS; UACC-257 melanoma; M14 melanoma.
Assay in all cases: NCI-60 one-dose screen, 48 h (100 = growth as untreated, 0 = no growth, -100 = all killed)
What all share (conditions): 10 µM unless noted

`Cc1ccc(O)cc1Nc1nc(SCCN2CCOCC2)nc2c1cnn2CC(Cl)c1ccc(Br)cc1` (stereo not given): the growth in the assay on NCI-H23 lung was 13.7%; in the assay with NCI-H226 lung, 27.5%; with NCI-H322M lung, 73.5%; with HOP-62 NSCLC, 23%; with NCI-H460 lung, 9.59% (active); with HOP-92 NSCLC, -19.8% (active). The growth in the assay on NCI-H522 lung was 15.8%; in the assay on A549/ATCC NSCLC, -9.82% (active); in the assay on 786-0 renal, 11.1%; in the assay with COLO 205 colon, 85.9%; with DU-145 prostate, 29.5%; in the assay with K-562 leukemia, -38.6% (active). The growth with MALME-3M melanoma is 1.03% (active); in the assay with MDA-MB-231 breast, -30.6% (active); in the assay on RXF 393 renal, -24.3% (active); in the assay on SF-268 CNS it was 23.6%; with SF-295 CNS, -2.67% (active); in the assay with SF-539 CNS, 10.7%. Also, the growth in the assay with UACC-257 melanoma is 18.1%; in the assay on M14 melanoma, 9.14% (active).
Turning to `O=C(OCCOCCO)N(c1cccc(Br)c1)c1nc(SCCN2CCOCC2)nc2c1cnn2CC(Cl)c1ccc(Br)cc1` (stereo not given), the growth with NCI-H23 lung was -0.582% (active); in the assay with NCI-H226 lung it was 32.1%; in the assay with NCI-H322M lung, 50.9%; with HOP-62 NSCLC, 32.9%; in the assay with NCI-H460 lung, 8.55% (active); with HOP-92 NSCLC, 30.9%. The growth is -40.9% (active) with NCI-H522 lung; 15.2% with A549/ATCC NSCLC; -4.79% (active) in the assay with 786-0 renal; -42.3% (active) with COLO 205 colon; 41.3% in the assay with DU-145 prostate; 2.12% (active) in the assay with K-562 leukemia. The growth in the assay with MALME-3M melanoma was -29.1% (active); in the assay on MDA-MB-231 breast, 1.49% (active); with RXF 393 renal, -30% (active); with SF-268 CNS, 5.17% (active); in the assay with SF-295 CNS it was -66.6% (active); in the assay with SF-539 CNS, -25.2% (active). Also, the growth in the assay with UACC-257 melanoma is 2.33% (active); with M14 melanoma, -14.1% (active).
With `COc1sc(/C=N/NC(=O)c2[nH]c3ccc(Br)cc3c2-c2ccccc2)cc1Cl`, the growth in the assay on NCI-H23 lung is -41.9% (active); with NCI-H226 lung, -17.8% (active); in the assay on NCI-H322M lung, 13.3%; in the assay with HOP-62 NSCLC it was -27% (active); in the assay with NCI-H460 lung it was 1.26% (active); in the assay with HOP-92 NSCLC, -7.87% (active). For the same compound, the growth in the assay with NCI-H522 lung was -39% (active); in the assay with A549/ATCC NSCLC, -20.2% (active); in the assay with 786-0 renal, -49.8% (active); in the assay with COLO 205 colon, -60.9% (active); with DU-145 prostate, -63.2% (active); in the assay with K-562 leukemia it was 9.98% (active). For the same compound, the growth in the assay with MALME-3M melanoma was 18.1%; with MDA-MB-231 breast, -68% (active); in the assay with RXF 393 renal it was -25.7% (active); in the assay with SF-268 CNS it was -17.2% (active); with SF-295 CNS, -40.6% (active); in the assay with SF-539 CNS it was -85.3% (active). The results for the growth with UACC-257 melanoma and in the assay on M14 melanoma were 29% and -3.6% (active), respectively.
For `S=C(Nc1ccccc1)Nc1ccc(OCc2nc3ccc(Cl)cc3[nH]2)cc1`, the growth is 88% in the assay on NCI-H23 lung; 97.5% in the assay on NCI-H226 lung; 89.5% with NCI-H322M lung; 90.4% with HOP-62 NSCLC; 88.2% in the assay on NCI-H460 lung; 115% in the assay on HOP-92 NSCLC. Moreover, the growth is 61.1% with NCI-H522 lung; 88.2% in the assay on A549/ATCC NSCLC; 94.5% with 786-0 renal; 114% in the assay on COLO 205 colon; 96.4% in the assay with DU-145 prostate; 30.9% in the assay with K-562 leukemia. The growth with MALME-3M melanoma is 92.4%; in the assay with MDA-MB-231 breast, 80%; in the assay on RXF 393 renal, 85.1%; with SF-268 CNS, 92.1%; with SF-295 CNS, 93.7%; with SF-539 CNS it was 88.8%. Besides, the growth in the assay with UACC-257 melanoma was 105%; with M14 melanoma it was 85%.
On to `CN(C)c1nc(NCCNS(=O)(=O)c2ccc(C(=O)/C=C/c3ccccc3)cc2)nc(N2CCOCC2)n1`, for which the growth with NCI-H23 lung is 93.2%; in the assay on NCI-H226 lung, 82.6%; in the assay on NCI-H322M lung, 96.9%; with HOP-62 NSCLC, 108%; in the assay with NCI-H460 lung it was 101%; with HOP-92 NSCLC, 94.9%. For the same compound, the growth in the assay with NCI-H522 lung was 67.5%; with A549/ATCC NSCLC it was 78.8%; with 786-0 renal it was 66.4%; in the assay on COLO 205 colon, 105%; in the assay with DU-145 prostate, 89.6%; with K-562 leukemia it was -15.4% (active). In addition, the growth in the assay with MALME-3M melanoma was 99.2%; with MDA-MB-231 breast it was 7.26% (active); in the assay with RXF 393 renal, 79%; in the assay on SF-268 CNS, 74.6%; in the assay on SF-295 CNS, 75.6%; in the assay on SF-539 CNS it was 77.1%. Further, the growth with UACC-257 melanoma is 78.8%; in the assay with M14 melanoma, 84.4%.
With `COc1ccc(NC(=O)N/N=C/c2c[nH]c3ccccc23)cc1`, the growth is 40% with NCI-H23 lung; 34.7% with NCI-H226 lung; 43.2% in the assay with NCI-H322M lung; 44.1% in the assay on HOP-62 NSCLC; 14.9% in the assay with NCI-H460 lung; 69.5% in the assay on HOP-92 NSCLC. The growth with NCI-H522 lung was -34.7% (active); in the assay with A549/ATCC NSCLC it was 45.6%; in the assay on 786-0 renal it was 44.8%; in the assay on COLO 205 colon, 4.05% (active); in the assay on DU-145 prostate it was 27.6%; in the assay on K-562 leukemia, 17.8%. In addition, the growth was 61.9% in the assay with MALME-3M melanoma; 44.7% in the assay on MDA-MB-231 breast; 20.2% in the assay on RXF 393 renal; 55.7% with SF-268 CNS; 16.4% in the assay on SF-295 CNS; -13.6% (active) in the assay with SF-539 CNS. For the same compound, the growth with UACC-257 melanoma was 72.9%; in the assay on M14 melanoma, 29.7%.
Regarding `CCC1(OC(=O)c2ccccc2SSCCOC(=O)CCCCC2SCC3NC(=O)NC32)C(=O)OCc2c1cc1n(c2=O)Cc2cc3ccccc3nc2-1` (stereo not given), the growth with NCI-H23 lung is 15.4%; in the assay with NCI-H226 lung it was 41.6%; with NCI-H322M lung, 83.6%; in the assay on HOP-62 NSCLC it was 39.4%; with NCI-H460 lung, 13.3%; in the assay with HOP-92 NSCLC, 32.7%. Besides, the growth with NCI-H522 lung is 42.3%; in the assay with A549/ATCC NSCLC, 47%; in the assay on 786-0 renal, 50.9%; with COLO 205 colon it was 79.3%; with DU-145 prostate, 35.3%; in the assay with K-562 leukemia, 52.8%. Further, the growth in the assay on MALME-3M melanoma was 55.8%; in the assay with MDA-MB-231 breast it was 82.5%; with RXF 393 renal, 82%; in the assay with SF-268 CNS, 38.5%; in the assay with SF-295 CNS, 5.6% (active); in the assay with SF-539 CNS, 29.4%. The growth with UACC-257 melanoma was 12.8%; in the assay with M14 melanoma it was 40.1%.
As to `COc1ccc(N=Nc2c(N)nn3c(-c4ccc([N+](=O)[O-])cc4)ccnc23)cc1`, the growth in the assay on NCI-H23 lung was 105%; with NCI-H226 lung, 95.2%; in the assay with NCI-H322M lung it was 107%; in the assay on HOP-62 NSCLC it was 95.3%; in the assay on NCI-H460 lung, 105%; in the assay with HOP-92 NSCLC, 94.5%. Moreover, the growth in the assay on NCI-H522 lung was 91.6%; with A549/ATCC NSCLC, 104%; in the assay on 786-0 renal it was 93%; in the assay on COLO 205 colon, 119%; in the assay on DU-145 prostate, 105%; in the assay on K-562 leukemia it was 95.1%. Further, the growth in the assay on MALME-3M melanoma was 93%; with MDA-MB-231 breast, 98.5%; in the assay on RXF 393 renal, 109%; with SF-268 CNS it was 98.8%; in the assay with SF-295 CNS it was 97.5%; with SF-539 CNS, 99.2%. Besides, the growth with UACC-257 melanoma was 97.3%; in the assay on M14 melanoma it was 104%.
